Values joined by “and” are separate entries in the source; they are usually repeats but may differ in a detail not shown here. Identical values can stand only once. Screen size: about 5,500 compounds; about 2,000 (36%) were called active. Not shown: some 18% with an inconclusive outcome. Cut-off read from the data, not from the text of the source: active = normalized growth mostly below about 0.91 (no sharp cut-off); inconclusive = no clear call, values can overlap the other calls; inactive = mostly above about 0.92. The list shows a part of the results.
Experiment: chemical genetic growth profiling, strain panel (AID 1159580);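 note: tested at 20 µM; growth read once vehicle control cultures reached saturation at 30 °C; 1 = growth at the plate median or of vehicle wells; lower values mean less growth of the strain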
Settings: S. cerevisiae deletion strains, growth OD

Measured: normalized growth

NCCCCC(=O)O
inactive: locus YAL013W, strain DEP1, active compounds read low 1.03 | locus YAL021C, strain ccr4, active compounds read low 1.01 | locus YAL026C, strain drs2, active compounds read low 1.02 | locus YAL030W, strain snc1, active compounds read low 1.01 | locus YAL040C, strain CLN3, active compounds read low 1.01 | locus YBL061C, strain skt5, active compounds read low 1.02 | locus YBR009C, strain hhf1, active compounds read low 1.02 | locus YBR021W, strain FUR4, active compounds read low 0.976 | locus YBR023C, strain chs3, active compounds read low 1.02 | locus YBR171W, strain sec66, active compounds read low 1.02 | locus YBR229C, strain ROT2, active compounds read low 1.02 | locus YBR231C, strain swc5, active compounds read low 1.02 | locus YBR279W, strain paf1, active compounds read low 1.01 | locus YCL011C, strain gbp2, active compounds read low 1.02 | locus YCL016C, strain dcc1, active compounds read low 1.01 | locus YCL029C, strain bik1, active compounds read low 0.998 | locus YCL061C, strain MRC1 (second series), active compounds read low 1 | locus YCL069W, strain vba3, active compounds read low 1.01 | locus YCR088W, strain abp1, active compounds read low 1.02 | locus YDL005C, strain med2, active compounds read low 1.02 | locus YDL035C, strain GPR1, active compounds read low 1.02 | locus YDL040C, strain nat1, active compounds read low 1.02 | locus YDL074C, strain BRE1, active compounds read low 1.04 | locus YDL101C, strain DUN1, active compounds read low 1.03 | locus YDL134C, strain PPH21, active compounds read low 1.02 | locus YDL185W, strain tfp1, active compounds read low 0.995 | locus YDL192W, strain arf1, active compounds read low 0.992 | locus YDR001C, strain nth1, active compounds read low 1.01 | locus YDR069C, strain doa4, active compounds read low 1.02 | locus YDR101C, strain arx1, active compounds read low 0.985 | locus YDR137W, strain rgp1, active compounds read low 1.02 | locus YDR150W, strain NUM1, active compounds read low 1.03 | locus YDR159W, strain sac3, active compounds read low 1.03 | locus YDR162C, strain NBP2, active compounds read low 1.04 | locus YDR195W, strain ref2 1.01 | locus YDR297W, strain sur2, active compounds read low 1.02 | locus YDR318W, strain mcm21, active compounds read low 0.992 | locus YDR334W, strain swr1, active compounds read low 1.01 | locus YDR335W, strain msn5, active compounds read low 1.01 | locus YDR388W, active compounds read low 0.986 | locus YDR392W, strain spt3, active compounds read low 1.01 | locus YDR502C, strain sam2, active compounds read low 1 | locus YEL003W, strain gim4, active compounds read low 1.01 | locus YEL037C, strain rad23, active compounds read low 1 | locus YEL061C, strain CIN8 (second series), active compounds read low 1.01 | locus YEL061C, strain CIN8, active compounds read low 1.01 | locus YER002W, strain NOP16, active compounds read low 1 | locus YER015W, strain faa2, active compounds read low 1.02 | locus YER016W, strain bim1, active compounds read low 1.02 | locus YER110C, active compounds read low 0.977 | locus YER111C, strain swi4, active compounds read low 1.03 | locus YER155C, strain BEM2 (second series), active compounds read low 1.04 | locus YER155C, strain BEM2, active compounds read low 1.03 | locus YER167W, strain BCK2, active compounds read low 1.03 | locus YFR010W, strain ubp6, active compounds read low 1.01 | locus YGL078C, strain dbp3, active compounds read low 0.989 | locus YGL086W, strain mad1, active compounds read low 0.993 | locus YGL167C, strain pmr1, active compounds read low 1.03 | locus YGL173C, strain kem1, active compounds read low 1.02 | locus YGL227W, strain vid30, active compounds read low 1.02 | locus YGL240W, strain doc1, active compounds read low 1.03 | locus YGL248W, strain PDE1, active compounds read low 1.03 | locus YGL253W, strain hxk2, active compounds read low 1.01 | locus YGR078C, strain PAC10, active compounds read low 1.03 | locus YGR135W, strain pre9, active compounds read low 0.985 | locus YGR229C, strain SMI1, active compounds read low 1.02 and 1.01 | locus YGR252W, strain gcn5, active compounds read low 0.917 | locus YHR013C, strain ard1, active compounds read low 1.04 | locus YHR027C, strain rpn1, active compounds read low 1.01 | locus YHR030C, strain SLT2, active compounds read low 1.02 and 0.975 | locus YHR079C, strain IRE1 (second series), active compounds read low 0.992 | locus YHR079C, strain IRE1, active compounds read low 0.961 | locus YHR094C, strain hxt1, active compounds read low 1 | locus YHR129C, strain ARP1, active compounds read low 1.02 | locus YHR142W, strain chs7, active compounds read low 1.03 | locus YHR200W, strain rpn10, active compounds read low 1.01 | locus YIL066C, strain RNR3, active compounds read low 1.02 | locus YIL073C, strain SPO22, active compounds read low 1.02 | locus YIL125W, strain kgd1, active compounds read low 0.994 | locus YIR030C, strain dcg1, active compounds read low 0.998 | locus YJL092W, strain hpr5, active compounds read low 1.02 | locus YJL095W, strain BCK1 (second series), active compounds read low 1.03 | locus YJL095W, strain BCK1, active compounds read low 1.02 and 0.979 | locus YJL115W, strain asf1, active compounds read low 1.02 | locus YJL129C, strain trk1, active compounds read low 1.03 | locus YJL134W, strain LCB3, active compounds read low 1.02 | locus YJL154C, strain vps35, active compounds read low 1.02 | locus YJL164C, strain tpk1, active compounds read low 1.02 | locus YJL166W, strain qcr8, active compounds read low 1.02 | locus YJL168C, strain set2, active compounds read low 0.991 | locus YJL187C, strain SWE1 (second series), active compounds read low 1.02 | locus YJR043C, strain POL32, active compounds read low 1.03 | locus YJR066W, strain TOR1, active compounds read low 0.902 | locus YJR075W, strain HOC1, active compounds read low 1.03
